Test results taken from PubChem BioAssay AID488969 (Vanderbilt High Throughput Screening Facility, 2010).
Whole data set: some 110,000 compounds, median “z-score” near -0.1, cut for the highest 2% near 2. For the sample, the highest values were picked, then their nearest neighbours and some compounds at random. Active and inactive are the calls of the source.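 How the source made its calls: active means z-score in the third read window above 3 or below -3; inactive means the rest.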

Each compound was assayed against Metabotropic glutamate receptor 8 (Rattus norvegicus) (UniProt P70579) (assay: rat mGluR8 modulators via GIRK flux, primary screen, cell-based, thallium flux, HTS (AID 488969)). Settings: HEK293 rat mGluR8, GIRK (G protein-gated inwardly rectifying potassium channel) thallium flux, FluoZin2; at 10 µM; stronger effect = higher value; submaximal glutamate (EC20) added with thallium.
Sequence of Metabotropic glutamate receptor 8 (Rattus norvegicus) (P70579 whole entry, looked up): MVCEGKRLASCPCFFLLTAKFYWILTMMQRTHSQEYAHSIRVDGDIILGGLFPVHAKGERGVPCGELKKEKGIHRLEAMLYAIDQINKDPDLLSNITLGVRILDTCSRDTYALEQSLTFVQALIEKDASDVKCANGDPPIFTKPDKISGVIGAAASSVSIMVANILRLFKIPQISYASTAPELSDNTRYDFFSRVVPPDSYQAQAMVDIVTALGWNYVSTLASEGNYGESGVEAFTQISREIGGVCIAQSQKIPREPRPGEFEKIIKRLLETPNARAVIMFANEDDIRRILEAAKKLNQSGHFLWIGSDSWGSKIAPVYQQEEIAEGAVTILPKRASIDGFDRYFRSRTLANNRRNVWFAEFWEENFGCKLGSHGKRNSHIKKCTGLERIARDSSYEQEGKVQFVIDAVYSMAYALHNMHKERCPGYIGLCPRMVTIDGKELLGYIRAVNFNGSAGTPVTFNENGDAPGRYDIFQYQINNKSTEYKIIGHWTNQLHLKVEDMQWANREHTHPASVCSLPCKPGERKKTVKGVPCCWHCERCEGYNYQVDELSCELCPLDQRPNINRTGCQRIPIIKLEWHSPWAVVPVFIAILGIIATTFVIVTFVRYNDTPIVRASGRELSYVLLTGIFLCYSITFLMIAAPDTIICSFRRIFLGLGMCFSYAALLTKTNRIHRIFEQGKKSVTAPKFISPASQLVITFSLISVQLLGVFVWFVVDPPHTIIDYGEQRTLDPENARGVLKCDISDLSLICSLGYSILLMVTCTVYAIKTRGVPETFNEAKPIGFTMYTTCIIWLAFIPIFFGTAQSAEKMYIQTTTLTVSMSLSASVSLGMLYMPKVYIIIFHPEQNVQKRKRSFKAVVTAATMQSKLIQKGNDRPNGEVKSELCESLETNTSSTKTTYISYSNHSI
Compound `S=c1sc(SCCOc2ccccc2)nn1-c1ccccc1` has a z-score of -0.317.
With `Cc1nc2ccccn2c1-c1nnco1` the z-score was 0.116.
`O=C(CSc1nc2cc(Cl)ccc2s1)NC1CCCc2ccccc21` (stereo not drawn) gave a z-score of -0.115.
Compound `C#CCn1cc(/C=N/NC(=O)c2cc3ccccc3o2)c2ccccc21` has a z-score of -0.24.
Work on `C=CCC1(O)CC(c2ccco2)NC(c2ccco2)C1CCC` (stereo not drawn) yielded a z-score of 1.08.
`CCOc1ccccc1NC(=S)NC(=O)CCCOc1ccc(Cl)cc1Cl` gave a z-score of -0.0571.
`CN(c1ccc(C(=O)NCCSCc2ccco2)cc1)S(C)(=O)=O` was tested, and the z-score was -0.396.
`Cc1cccc(C)c1NC(=O)C(NC(=O)c1ccccn1)c1ccccc1[N+](=O)[O-]` (stereo not drawn) showed a z-score of 0.95.
`O=C(COC(=O)C1CCN(S(=O)(=O)c2ccc3c(c2)OCCO3)CC1)Nc1cc(C(F)(F)F)ccc1Cl` gave a z-score of -0.303.
For `Cc1cc(OC(C)C)c2c(-c3ccccc3)cc(=O)oc2c1`, the z-score was -0.594.
With `C/C(=N\NC(=O)c1csc(C)c1C)c1ccc(Cl)s1` the z-score was 3.54 (active).
`Fc1ccc(CCNC(=S)Nc2ccc(F)cc2)cc1` gave a z-score of 0.103.
`COc1cc2c(cc1NC(=O)CSc1ccccc1)oc1ccccc12` was tested, and the z-score was -0.258.
With `Cc1ccc(Nc2nc(N)c([N+](=O)[O-])c(N3CCOCC3)n2)cc1C` the z-score was -0.153.
`CNc1nc(OCC(F)(F)F)nc(N2CCOCC2)n1` gave a z-score of -0.112.
For `Cc1[nH]n(-c2ccc(Cl)cc2)c(=O)c1/C=N/c1nnc(-c2ccccc2)s1`, the z-score was 8.81 (active).
With `Cc1ccc(S(=O)(=O)N2CCN(C)CC2)cc1-c1nnc2c3ccccc3c(C)nn12` the z-score was 9.27 (active).
In the case of `CCCS(=O)(=O)N1CCCC(C(=O)NCCCN(C)c2ccccc2)C1` (stereo not drawn), the z-score is reported as 0.0444.
Work on `O=C(O)Cc1csc(Nc2cccc(Cl)c2)n1` yielded a z-score of 0.819.
`CC1CCN(c2oc(-c3cccc4ccccc34)nc2C#N)CC1` gave a z-score of 0.305.
For `Cn1c2ccccc2c2c(C(=O)N3CCN(C(=O)c4ccco4)CC3)cn(C3CCCCC3)c(=O)c21`, the z-score was -0.126.
`CCC(C)NS(=O)(=O)c1ccc(NC(=O)c2ccc([N+](=O)[O-])cc2Cl)cc1` (stereo not drawn) gave a z-score of 0.0866.
`CCC(c1nnnn1C(C)(C)C)N1CCN(C2CCCC2)CC1` (stereo not drawn) showed a z-score of 0.224.
`CN=C1c2c(-c3ccccc3)c3cc(OC)ccc3n2CCN1C` was tested, and the z-score was 4.2 (active).
Work on `C/C(=N\NC(=S)Nc1ccc(F)cc1)C1CC1` yielded a z-score of -0.155.
With `Nc1nc(SCC(=O)NCCCO)nc2sc3c(c12)CCC3` the z-score was 1.08.
In the case of `O=C1/C(=C/c2cccnc2)SC(=S)N1c1ccc(F)cc1`, the z-score is reported as -0.12.
In the case of `Cc1ccc2c(c1)c1c(n2CC(O)Cn2nc(C)c(Br)c2C)CCCC1` (stereo not drawn), the z-score is reported as 0.191.
For `O=C(N/N=C\c1ccc([N+](=O)[O-])s1)c1cncc(Br)c1`, the z-score was -0.156.
With `C=CCN(CC=C)C(=S)NCCc1ccc(OC)c(OC)c1` the z-score was -0.0119.
Compound `C/C(CC(=O)Nc1cccc2c1CCCC2)=N\NC(=O)c1ccccc1N` has a z-score of 2.22.
`Cc1ccc(C)c(NC(=S)N=Nc2c(O)n(C)c3ccc(S(=O)(=O)N4CCOCC4)cc23)c1` was tested, and the z-score was 4.13 (active).
`O=C(NCCc1ccc(Cl)cc1)C1CCCN(S(=O)(=O)c2cnc[nH]2)C1` (stereo not drawn) was tested, and the z-score was 0.0211.
`CC1CCCCN1CCCNC(=O)c1ccc2c(=O)n(CCc3ccccc3)c(=O)[nH]c2c1` (stereo not drawn) was tested, and the z-score was 2.93.
`O=C(c1cccc(C(=O)N2CCN(c3ncccn3)CC2)c1)N1CCN(c2ncccn2)CC1` showed a z-score of 0.184.
`FC(F)(F)Oc1ccc(NC(=S)NCc2ccccc2)cc1` was tested, and the z-score was 3.23 (active).
For `O=C(NC(=S)Nc1ccc(S(=O)(=O)N2CCCC2)cc1)c1cccs1`, the z-score was 1.1.
`CCCC(=O)Nc1ccccc1-c1nnn(CC(=O)Nc2ccc(OCC)cc2)n1` showed a z-score of -0.817.
`O=C1c2oc3ccc(Cl)cc3c(=O)c2C(c2ccco2)N1CCN1CCOCC1` (stereo not drawn) was tested, and the z-score was 0.841.
With `CN1C2C=C3C(C#N)=C(N)C(C#N)(C#N)[C@@H](c4ccsc4)[C@@H]3C1CC2` (stereo partly drawn) the z-score was 4.01 (active).
`Cc1ccc(NC(=O)/C(C#N)=C/c2cc(C)n(-c3ccc(N4CCOCC4)c([N+](=O)[O-])c3)c2C)c(C)c1` showed a z-score of -0.136.
With `CN(C(=S)NC(=O)CCCOc1ccc(Cl)cc1Cl)c1ccccc1` the z-score was 4 (active).
`CC(C)Oc1ccc(OCCCN2CCCCCC2)cc1` gave a z-score of -0.0757.
For `Cc1c(N2C(=O)CS/C2=N\N=C\c2ccccc2O)c(=O)n(-c2ccccc2)n1C`, the z-score was 3.28 (active).
`O=C(CSc1nc(-c2ccc(F)cc2)cs1)N1CCc2ccccc21` showed a z-score of -0.119.
`Cc1cc2nc(C)n(CCCNC(=O)Nc3cccc4ccccc34)c2cc1C` gave a z-score of -0.0533.
Compound `Cc1ccc(NC(=O)COC(=O)CNC(=O)c2ccc(Br)cc2)c(C)c1` has a z-score of -0.336.
Work on `O=C(OCCN1C(=O)CCC1=O)c1ccc(S(=O)(=O)N2CCCCC2)cc1` yielded a z-score of -1.06.
`COc1ccccc1C(=O)N/C(=C\c1ccc2c(c1)OCO2)C(=O)NCCc1nc2ccccc2[nH]1` showed a z-score of -1.09.
Compound `COc1ccc(/C=C/C(=O)NC(=S)NNC(=O)c2ccco2)cc1` has a z-score of 0.921.
`CCc1ccc(S(=O)(=O)Nc2c(C)nn(C)c2C)cc1` was tested, and the z-score was -0.343.
`CCOc1ccc(C2=NNC(c3cccs3)=Nc3ccc(OCC)cc32)cc1` showed a z-score of -0.166.
With `CCC(c1c(C)[nH]oc1=O)c1c(C)[nH]oc1=O` the z-score was 0.119.
`CCOc1ccc2c(c1)c(N=NC(=N)N)c(O)n2C` gave a z-score of -0.224.
For `CC1(C)Cc2c(ccc3ccccc23)-c2nnc(-c3cccnc3)n21`, the z-score was 3.16 (active).
`COC(=O)c1cc2nc(-c3ccccc3)cc(C)n2n1` was tested, and the z-score was 0.0407.
`COc1ccc(NC(=O)NC23CC4CC(CC(C4)C2)C3)cc1OC` gave a z-score of -0.136.
Compound `COC(=O)Cc1c(C)nc2nc(-c3ccc(OC)cc3)[nH]n2c1=O` has a z-score of -0.0668.
